Assay [1] can be described thus: nuclear p53 accumulation, HPV+ cells – imaging, p53-positive nuclei imaging, 24 h, 48 h (AID 1508601). The note with it: 24/48 h.
The target of assay [2] is Cellular tumor antigen p53 (Homo sapiens) (UniProt P04637). The description is as above. The note with it: 24/48 h, stronger effect = higher value.
Where [3] appears, read: measured here: cell number at 24 h, Library stock concentration: 10 mM.
Setting [4] is: measured here: cell number at 24 h, concentration not given here.
Setting [5] is: measured here: cell number at 48 h, Library stock concentration: 10 mM.
Setting [6] is: measured here: cell number at 48 h, concentration not given here.
[7] abbreviates: Library stock concentration: 10 mM.
The mark [8] stands for this setting: measured here: p53 positive nuclei at 24 h, Library stock concentration: 10 mM.
[9] abbreviates: measured here: p53 positive nuclei at 24 h, concentration not given here.
Where [10] appears, read: measured here: cell number at 24 h, Library stock concentration: 3.33 mM.
Setting [11] is: measured here: cell number at 48 h, Library stock concentration: 3.33 mM.
The mark [12] stands for this setting: Library stock concentration: 3.33 mM.
The mark [13] stands for this setting: measured here: p53 positive nuclei at 24 h, Library stock concentration: 3.33 mM.

Drawing on PubChem BioAssay AID1508601 (ICCB-Longwood Screening Facility, Harvard Medical School, 2020), this text covers nuclei count, normalised and p53-positive nuclei, normalised for 8 compounds.

“And” between values parts separate entries of the source, which are not always exact repeats. Equal values may be shown once. Among all 5,700 compounds or so, about 85 (1%) were called active. Rule as the data show it: active = p53-positive nuclei above about 36% (passing the limit was not always enough); inactive = the rest. The full list was thinned out, with actives kept by preference. A structure can be active in one record and inactive in another.

Sequence of Cellular tumor antigen p53 (Homo sapiens) (P04637 whole entry, looked up): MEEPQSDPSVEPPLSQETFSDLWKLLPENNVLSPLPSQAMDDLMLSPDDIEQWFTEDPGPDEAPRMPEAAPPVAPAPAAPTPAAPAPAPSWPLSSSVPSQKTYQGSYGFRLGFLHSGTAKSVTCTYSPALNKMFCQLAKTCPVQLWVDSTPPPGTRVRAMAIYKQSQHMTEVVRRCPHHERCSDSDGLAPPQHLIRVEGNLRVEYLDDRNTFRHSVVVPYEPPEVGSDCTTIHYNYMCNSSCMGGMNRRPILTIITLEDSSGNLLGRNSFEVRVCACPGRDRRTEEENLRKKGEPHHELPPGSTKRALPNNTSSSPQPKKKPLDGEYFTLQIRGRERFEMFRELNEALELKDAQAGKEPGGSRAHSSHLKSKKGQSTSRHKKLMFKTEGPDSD

With `CC[n+]1c(-c2ccccc2)c2cc(N)ccc2c2ccc(N)cc21`, the nuclei count, normalised came out at 102% in assay [1] (measured here: cell number at 24 h, Library stock concentration: 500 nM); 108% in assay [1] (measured here: cell number at 24 h, Library stock concentration: 1.5 uM); 106% in assay [1] (measured here: cell number at 24 h, Library stock concentration: 4.6 uM); 111% in assay [1] (measured here: cell number at 24 h, Library stock concentration: 13.7 uM); 111% in assay [1] (measured here: cell number at 24 h, Library stock concentration: 41 uM); 102% in assay [1] (measured here: cell number at 24 h, Library stock concentration: 123 uM). For the same compound, the nuclei count, normalised in assay [1] (measured here: cell number at 24 h, Library stock concentration: 370 uM) was 117%; in assay [1] (measured here: cell number at 24 h, Library stock concentration: 1.111 mM) it was 107%; in assay [1] (measured here: cell number at 24 h, Library stock concentration: 3.333 mM) it was 105%; in assay [1] (setting [3]), 83.1%; in assay [1] (setting [4]) it was 104%; in assay [1] (measured here: cell number at 48 h, Library stock concentration: 500 nM) it was 104%. Moreover, the nuclei count, normalised in assay [1] (measured here: cell number at 48 h, Library stock concentration: 1.5 uM) worked out at 109%; in assay [1] (measured here: cell number at 48 h, Library stock concentration: 4.6 uM), 106%; in assay [1] (measured here: cell number at 48 h, Library stock concentration: 13.7 uM), 109%; in assay [1] (measured here: cell number at 48 h, Library stock concentration: 41 uM) it was 109%; in assay [1] (measured here: cell number at 48 h, Library stock concentration: 123 uM), 99.5%; in assay [1] (measured here: cell number at 48 h, Library stock concentration: 370 uM) it was 104%. The nuclei count, normalised in assay [1] (measured here: cell number at 48 h, Library stock concentration: 1.111 mM) came to 99.7%; in assay [1] (measured here: cell number at 48 h, Library stock concentration: 3.333 mM), 98.5%; in assay [1] (setting [5]) it was 75.3%; in assay [1] (setting [6]), 97.4%. Also, the p53-positive nuclei, normalised was 0.0282% (inactive) in assay [2] (Library stock concentration: 500 nM); 0.101% (inactive) in assay [2] (Library stock concentration: 1.5 uM); -0.0128% (inactive) in assay [2] (Library stock concentration: 4.6 uM); -0.0168% (inactive) in assay [2] (Library stock concentration: 13.7 uM); 0.329% (inactive) in assay [2] (Library stock concentration: 41 uM); 3.12% (inactive) in assay [2] (Library stock concentration: 123 uM). Also, the p53-positive nuclei, normalised in assay [2] (Library stock concentration: 370 uM) is 7.73% (inactive); in assay [2] (Library stock concentration: 1.111 mM), 12.2% (inactive); in assay [2] (Library stock concentration: 3.333 mM) it was 19.5% (inactive); in assay [2] (setting [7]), 103% (active); in assay [2] (concentration not given here), 34.3% (inactive); in assay [2] (measured here: p53 positive nuclei at 24 h, Library stock concentration: 500 nM), 0.0668%. Moreover, the p53-positive nuclei, normalised in assay [2] (measured here: p53 positive nuclei at 24 h, Library stock concentration: 1.5 uM) is 0.166%; in assay [2] (measured here: p53 positive nuclei at 24 h, Library stock concentration: 4.6 uM) it was -0.00293%; in assay [2] (measured here: p53 positive nuclei at 24 h, Library stock concentration: 13.7 uM), -0.0711%; in assay [2] (measured here: p53 positive nuclei at 24 h, Library stock concentration: 41 uM) it was 0.21%; in assay [2] (measured here: p53 positive nuclei at 24 h, Library stock concentration: 123 uM) it was 1.53%; in assay [2] (measured here: p53 positive nuclei at 24 h, Library stock concentration: 370 uM), 4.81%. Also, the p53-positive nuclei, normalised in assay [2] (measured here: p53 positive nuclei at 24 h, Library stock concentration: 1.111 mM) was 11.9%; in assay [2] (measured here: p53 positive nuclei at 24 h, Library stock concentration: 3.333 mM), 38.2%; in assay [2] (setting [8]), 127%; in assay [2] (setting [9]), 45.3%.

On to `CCCCC/C=C\C/C=C\C/C=C\C/C=C\CCCC(=O)N[C@H](C)COP(=O)(O)O`, for which the nuclei count, normalised in assay [1] (setting [4]) is 107%; in assay [1] (setting [6]), 103%. For the same compound, the figures for the p53-positive nuclei, normalised in assay [2] (concentration not given here) and in assay [2] (setting [9]) were 0.124% (inactive) and -0.0345%, respectively.

As to `N#CC(OC1OC(COC2OC(CO)C(O)C(O)C2O)C(O)C(O)C1O)c1ccccc1` (centres undefined), the figures for the nuclei count, normalised in assay [1] (setting [10]) and in assay [1] (setting [11]) were 95.4% and 89.1%, respectively. The p53-positive nuclei, normalised in assay [2] (setting [12]) is 0.141% (inactive); in assay [2] (setting [13]) it was -0.0206%.

In the case of `Cc1ccc(-n2nccn2)c(C(=O)N2CCN(c3nc4cc(Cl)ccc4o3)CCC2C)c1` (centres undefined), the results for the nuclei count, normalised in assay [1] (setting [10]) and in assay [1] (setting [11]) were 71.4% and 76.4%, respectively. In addition, the p53-positive nuclei, normalised was 0.0905% (inactive) in assay [2] (setting [12]) and -0.163% in assay [2] (setting [13]).

For the compound `c1cc(N2CCNCC2)c2cnccc2c1`, the nuclei count, normalised in assay [1] (setting [4]) was 95.9%; in assay [1] (setting [6]), 98.3%. The p53-positive nuclei, normalised is -0.118% (inactive) in assay [2] (concentration not given here) and -0.041% in assay [2] (setting [9]).

Consider `CN(C)C(=S)SSC(=S)N(C)C`, for which the nuclei count, normalised is 35.4% in assay [1] (setting [4]) and 24.2% in assay [1] (setting [6]). In addition, the p53-positive nuclei, normalised in assay [2] (concentration not given here) is 90.3% (active); in assay [2] (setting [9]), 108%.

For the compound `Cc1sc2c(c1C)C(c1ccc(Cl)cc1)=NC(CC(=O)OC(C)(C)C)c1nnc(C)n1-2` (centres undefined), the nuclei count, normalised in assay [1] (measured here: cell number at 24 h, Library stock concentration: 80 uM) is 101% and 128% and 116%; in assay [1] (measured here: cell number at 24 h, Library stock concentration: 400 uM), 109% and 128% and 117%; in assay [1] (measured here: cell number at 24 h, Library stock concentration: 2 mM) it was 107% and 132% and 120%; in assay [1] (setting [10]), 128%; in assay [1] (setting [3]), 99.7% and 123% and 119%; in assay [1] (measured here: cell number at 48 h, Library stock concentration: 80 uM) it was 95.3% and 134% and 114%. Further, the nuclei count, normalised in assay [1] (measured here: cell number at 48 h, Library stock concentration: 400 uM) was 97.6% and 128% and 112%; in assay [1] (measured here: cell number at 48 h, Library stock concentration: 2 mM), 109% and 132% and 118%; in assay [1] (setting [11]) it was 124%; in assay [1] (setting [5]), 99.9% and 124% and 117%. Besides, the p53-positive nuclei, normalised in assay [2] (Library stock concentration: 80 uM) was 0.233% (inactive) and -0.29% (inactive) and -0.79% (inactive); in assay [2] (Library stock concentration: 400 uM), -0.238% (inactive) and -0.0882% (inactive) and -0.721% (inactive); in assay [2] (Library stock concentration: 2 mM), 3.93% (inactive) and 0.629% (inactive) and -0.825% (inactive); in assay [2] (setting [12]) it was 7.2% (inactive); in assay [2] (setting [7]), 26.8% (active) and 8.08% (inactive) and -0.599% (inactive); in assay [2] (measured here: p53 positive nuclei at 24 h, Library stock concentration: 80 uM), 0.0692% and 0.858% and -0.21%. The p53-positive nuclei, normalised in assay [2] (measured here: p53 positive nuclei at 24 h, Library stock concentration: 400 uM) was 0.159% and 1.07% and -0.0728%; in assay [2] (measured here: p53 positive nuclei at 24 h, Library stock concentration: 2 mM), 12.9% and 4.45% and -0.21%; in assay [2] (setting [13]) it was 15.6%; in assay [2] (setting [8]), 54.1% and 21.9% and 0.0629%.

For the compound `Cc1sc2c(c1C)C(c1ccc(Cl)cc1)=NC(CC(N)=O)c1nnc(C)n1-2` (centres undefined), the nuclei count, normalised turned out to be 103% in assay [1] (measured here: cell number at 24 h, Library stock concentration: 46 uM); 99.7% in assay [1] (measured here: cell number at 24 h, Library stock concentration: 278 uM); 85.4% in assay [1] (measured here: cell number at 24 h, Library stock concentration: 1.67 mM); 123% in assay [1] (setting [10]); 90.1% in assay [1] (setting [3]); 106% in assay [1] (measured here: cell number at 48 h, Library stock concentration: 46 uM). Further, the nuclei count, normalised was 102% in assay [1] (measured here: cell number at 48 h, Library stock concentration: 278 uM); 87.7% in assay [1] (measured here: cell number at 48 h, Library stock concentration: 1.67 mM); 122% in assay [1] (setting [11]); 84.3% in assay [1] (setting [5]). The p53-positive nuclei, normalised in assay [2] (Library stock concentration: 46 uM) is -0.111% (inactive); in assay [2] (Library stock concentration: 278 uM), 0.158% (inactive); in assay [2] (Library stock concentration: 1.67 mM), 12.8% (inactive); in assay [2] (setting [12]) it was 3.31% (inactive); in assay [2] (setting [7]), 25.8% (inactive); in assay [2] (measured here: p53 positive nuclei at 24 h, Library stock concentration: 46 uM), -0.0163%. Also, the p53-positive nuclei, normalised in assay [2] (measured here: p53 positive nuclei at 24 h, Library stock concentration: 278 uM) was 0.11%; in assay [2] (measured here: p53 positive nuclei at 24 h, Library stock concentration: 1.67 mM), 27%; in assay [2] (setting [13]), 12.7%; in assay [2] (setting [8]) it was 46.3%.
